Experimental data reported in PubChem BioAssay (NCATS).
Records with an inconclusive call do not appear. Where a call stands in place of a potency, no number is given. Activity calls are given as the source filed them. Unless noted, calls follow the shape of the dose curve; as a rule, active = well fitted curve in the direction sought with a large enough effect; inconclusive = small, poorly fitted or top-dose-only effect, or another doubt; inactive = no such curve, though single readings can be large; an effect the other way counts as inactive or inconclusive.

Assays:
[1] = Primary qHTS for small molecule stabilizers of the endoplasmic reticulum resident proteome: Secreted ER Calcium Modulated Protein (SERCaMP) assay (AID 1508630); also: potency is read from the fitted curve at half-maximal effect
Procedure, shortened: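 GLuc-SERCaMP-expressing SH-SY5Y cells, pretreated 16 h with compound, are challenged with thapsigargin to empty ER calcium stores; after 4 h, coelenterazine is added directly to the medium and luminescence is imaged.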

[2] = Cell Viability qHTS for small molecule stabilizers of the endoplasmic reticulum resident proteome (AID 1508629); conditions: cell viability counter-screen, 100 nM thapsigargin for final 4 h;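 also: compound exposure about 46 h in total before the viability read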; also: potency is read from the fitted curve at half-maximal effect;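 as to max response: human SH-SY5Y neuroblastoma cells carrying the GLuc-SERCaMP reporter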
[3] = biological target: Cytochrome P450 2D6 (Homo sapiens) (UniProt P10635); test: Cytochrome P450 family 2 subfamily D member 6 (CYP2D6) small molecule antagonists: luciferase biochemical (cell-free) qHTS assay (AID 1645840; active = well fitted curve in the direction sought with a large enough effect in the repeat runs; an effect the other way counts as inactive or inconclusive; also: nearly all actives have a fitted effect of over 55% in size; also: potency is read from the fitted curve at half-maximal effect)
Procedure, shortened: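 P450-Glo luminescent screen: recombinant CYP2D6 enzyme–proluciferin substrate mix preincubated with compound 10 min at room temperature, then NADPH regeneration added for 1 h at room temperature. Detection reagent added for 20 min; luciferin light read as relative luminescence units.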

[4] = biological target: Cytochrome P450 3A4 (Homo sapiens) (UniProt P08684); test: Cytochrome P450 family 3 subfamily A member 4 (CYP3A4) small molecule antagonists: luciferase qHTS assay (AID 1645841; active = well fitted curve in the direction sought with a large enough effect in the repeat runs; an effect the other way counts as inactive or inconclusive; also: potency is read from the fitted curve at half-maximal effect; nearly all actives have a fitted effect of over 45% in size)
Procedure, shortened: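 P450-Glo CYP3A4 enzyme with proluciferin substrate preincubated 10 min with compound at room temperature, then NADPH regeneration 1 h. Luciferin detection reagent added for 20 min; luminescence recorded. Ketoconazole positive control.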

[5] = biological target: Cytochrome P450 2C9 (Homo sapiens) (UniProt P11712); test: Cytochrome P450 family 2 subfamily C member 9 (CYP2C9) small molecule antagonists: luciferase biochemical (cell-free) qHTS assay (AID 1645842; active = well fitted curve in the direction sought with a large enough effect in the repeat runs; an effect the other way counts as inactive or inconclusive; also: nearly all actives have a fitted effect of over 55% in size; also: potency is read from the fitted curve at half-maximal effect)
Procedure, shortened: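 Luminescence, after 20 min with luciferin detection reagent, reflected CYP2C9 turnover during a 1 h NADPH-driven reaction at 37C. Enzyme-substrate mix contained 0.4% bovine serum albumin and was preincubated with compound 10 min at room temperature.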

[6] = Confirmatory qHTS for small molecule stabilizers of the endoplasmic reticulum resident proteome: Secreted ER Calcium Modulated Protein (SERCaMP) assay (AID 1508628); also: nearly all actives have a fitted effect of over 40% in size; also: potency is read from the fitted curve at half-maximal effect
Procedure, shortened: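 We seeded SH-SY5Y-GLuc-SERCaMP cells, added compounds (three concentrations in the primary run, eleven up to 76.6 uM in confirmation), incubated 16 h, depleted ER calcium with thapsigargin, and read luciferase 4 h later.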

Papain (Carica papaya) = Papain (Carica papaya) (UniProt P00784); test: Primary qHTS assay for inhibitors of the protease papain (AID 1645873);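 also: papain turnover of Z-FR-AMC read as the AMC fluorescence gain over 10 min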
[7] = Cytotoxicity counterscreen for inhibitors of SARS-CoV-2 cell entry (AID 1645845; calls by dose curve; also: nearly all actives have a fitted effect of over 50% in size; also: potency is read from the fitted curve at half-maximal effect)
Procedure, shortened: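 HEK293-ACE2 cells (Expi293F stably expressing human ACE2) seeded overnight, then compound for 1 h plus 48 h at 37C. Viability as ATP content by luminescence; normalized to wells with cells and media-only wells.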

[8] = Primary qHTS for inhibitors of nuclear receptor binding SET domain protein 2 (NSD2) in an isogenic RCH-ACV NSD2 p.E1099K mutant (9B) (AID 1645876); also: nearly all actives have a fitted effect of over 70% in size; also: potency is read from the fitted curve at half-maximal effect
[9] = Primary qHTS for inhibitors of nuclear receptor binding SET domain protein 2 (NSD2) in an RCH-ACV wild type WT cells (2C) (AID 1645877); also: nearly all actives have a fitted effect of over 70% in size; also: potency is read from the fitted curve at half-maximal effect
[10] = biological target: N-terminal Xaa-Pro-Lys N-methyltransferase 1 (Homo sapiens) (UniProt Q9BV86); test: Confirmatory qHTS for Inhibitors of N-terminal methyltransferase 1 (NTMT1): MTaseGlo Assay (AID 1645874); conditions: NTMT1 enzyme, MTase-Glo SAH luminescence; also: potency is read from the fitted curve at half-maximal effect; nearly all actives have a fitted effect of over 65% in size
Procedure, shortened: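 qHTS format: NTMT1 125 nM, SAM 100 uM, peptide SPKRIA 1 uM final; 15 min compound preincubation, 30 min reaction at room temperature. MTase-Glo luminescence.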

[11] = biological target: Rap guanine nucleotide exchange factor 3 (Homo sapiens) (UniProt O95398); test: Confirmatory qHTS for agonist of cAMP-regulated guanine nucleotide exchange factor 3 (EPAC1) (AID 1645881);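 also: EPAC1 catalysed release of BODIPY-GDP from Rap1B seen as fluorescence loss; nearly all actives have a fitted effect of over 75% in size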
[12] = biological target: Rap guanine nucleotide exchange factor 4 (Homo sapiens) (UniProt Q8WZA2); test: Confirmatory qHTS for agonist of cAMP-regulated guanine nucleotide exchange factor 4 (EPAC2) (AID 1645884);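 also: nucleotide exchange releases bodipy-GDP from Rap1 and this lowers its fluorescence; nearly all actives have a fitted effect of over 65% in size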
[13] = biological target: Rap guanine nucleotide exchange factor 4 (Homo sapiens) (UniProt Q8WZA2); test: Confirmatory qHTS for antagonist of cAMP-regulated guanine nucleotide exchange factor 4 (EPAC2) (AID 1645885); also: potency is read from the fitted curve at half-maximal effect; nearly all actives have a fitted effect of over 25% in size
[14] = Primary qHTS to identify inhibitors of SARS-CoV-2 cell entry (AID 1645846; calls by dose curve; also: nearly all actives have a fitted effect of over 45% in size; also: potency is read from the fitted curve at half-maximal effect); conditions: activity change, negative = inhibition: at 57.1 µM (top of the series) unless noted
Procedure, shortened: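 Inhibition of spike-mediated entry was scored in human ACE2-transfected Expi293F cells. Particles were MLV-pseudotyped with Wuhan-Hu-1 S carrying a 19-aa C-terminal deletion; signal was luciferase after two days, scaled between spike PP and fusion-protein-free PP.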

Cytochrome P450 2D6 (Homo sapiens), sequence (P10635 whole entry, looked up): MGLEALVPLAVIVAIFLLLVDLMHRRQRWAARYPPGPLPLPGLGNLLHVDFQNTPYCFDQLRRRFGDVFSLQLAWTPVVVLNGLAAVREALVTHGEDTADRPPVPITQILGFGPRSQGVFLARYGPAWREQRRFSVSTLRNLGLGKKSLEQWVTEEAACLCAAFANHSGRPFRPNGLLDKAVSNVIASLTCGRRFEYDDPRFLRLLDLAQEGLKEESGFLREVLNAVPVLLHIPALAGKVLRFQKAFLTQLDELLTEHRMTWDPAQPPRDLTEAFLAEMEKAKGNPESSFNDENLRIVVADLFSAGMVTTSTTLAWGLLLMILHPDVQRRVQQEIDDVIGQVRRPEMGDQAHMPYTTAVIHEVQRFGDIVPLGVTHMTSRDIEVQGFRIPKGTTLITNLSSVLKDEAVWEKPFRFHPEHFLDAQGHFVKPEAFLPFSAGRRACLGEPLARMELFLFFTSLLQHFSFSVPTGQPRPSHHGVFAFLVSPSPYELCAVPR
Cytochrome P450 2C9 (Homo sapiens), sequence (P11712 whole entry, looked up): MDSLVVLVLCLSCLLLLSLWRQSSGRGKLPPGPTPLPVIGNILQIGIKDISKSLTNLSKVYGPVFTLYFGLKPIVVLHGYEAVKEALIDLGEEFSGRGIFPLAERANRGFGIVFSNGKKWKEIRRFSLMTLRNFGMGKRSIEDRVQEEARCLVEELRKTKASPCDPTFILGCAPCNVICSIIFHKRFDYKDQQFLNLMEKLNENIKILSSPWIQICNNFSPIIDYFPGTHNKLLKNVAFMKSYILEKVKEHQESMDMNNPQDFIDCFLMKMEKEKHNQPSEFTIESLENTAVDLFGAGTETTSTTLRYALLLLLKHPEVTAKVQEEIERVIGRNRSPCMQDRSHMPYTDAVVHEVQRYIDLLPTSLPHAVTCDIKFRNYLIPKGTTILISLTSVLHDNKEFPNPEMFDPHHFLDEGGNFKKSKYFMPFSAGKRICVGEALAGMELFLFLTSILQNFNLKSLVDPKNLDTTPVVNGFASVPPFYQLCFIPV
Papain (Carica papaya), sequence (P00784 whole entry, looked up): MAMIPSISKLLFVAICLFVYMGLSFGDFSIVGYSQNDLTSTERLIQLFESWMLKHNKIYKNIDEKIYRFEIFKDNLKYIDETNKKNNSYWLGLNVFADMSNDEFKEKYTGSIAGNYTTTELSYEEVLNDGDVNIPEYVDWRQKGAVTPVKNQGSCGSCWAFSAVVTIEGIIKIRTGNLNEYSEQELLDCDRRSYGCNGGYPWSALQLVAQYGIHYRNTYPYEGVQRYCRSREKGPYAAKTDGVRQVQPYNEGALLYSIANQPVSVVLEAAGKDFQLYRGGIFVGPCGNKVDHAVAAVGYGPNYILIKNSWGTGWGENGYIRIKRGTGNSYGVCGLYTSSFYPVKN
Rap guanine nucleotide exchange factor 4 (Homo sapiens), sequence (Q8WZA2 whole entry, looked up): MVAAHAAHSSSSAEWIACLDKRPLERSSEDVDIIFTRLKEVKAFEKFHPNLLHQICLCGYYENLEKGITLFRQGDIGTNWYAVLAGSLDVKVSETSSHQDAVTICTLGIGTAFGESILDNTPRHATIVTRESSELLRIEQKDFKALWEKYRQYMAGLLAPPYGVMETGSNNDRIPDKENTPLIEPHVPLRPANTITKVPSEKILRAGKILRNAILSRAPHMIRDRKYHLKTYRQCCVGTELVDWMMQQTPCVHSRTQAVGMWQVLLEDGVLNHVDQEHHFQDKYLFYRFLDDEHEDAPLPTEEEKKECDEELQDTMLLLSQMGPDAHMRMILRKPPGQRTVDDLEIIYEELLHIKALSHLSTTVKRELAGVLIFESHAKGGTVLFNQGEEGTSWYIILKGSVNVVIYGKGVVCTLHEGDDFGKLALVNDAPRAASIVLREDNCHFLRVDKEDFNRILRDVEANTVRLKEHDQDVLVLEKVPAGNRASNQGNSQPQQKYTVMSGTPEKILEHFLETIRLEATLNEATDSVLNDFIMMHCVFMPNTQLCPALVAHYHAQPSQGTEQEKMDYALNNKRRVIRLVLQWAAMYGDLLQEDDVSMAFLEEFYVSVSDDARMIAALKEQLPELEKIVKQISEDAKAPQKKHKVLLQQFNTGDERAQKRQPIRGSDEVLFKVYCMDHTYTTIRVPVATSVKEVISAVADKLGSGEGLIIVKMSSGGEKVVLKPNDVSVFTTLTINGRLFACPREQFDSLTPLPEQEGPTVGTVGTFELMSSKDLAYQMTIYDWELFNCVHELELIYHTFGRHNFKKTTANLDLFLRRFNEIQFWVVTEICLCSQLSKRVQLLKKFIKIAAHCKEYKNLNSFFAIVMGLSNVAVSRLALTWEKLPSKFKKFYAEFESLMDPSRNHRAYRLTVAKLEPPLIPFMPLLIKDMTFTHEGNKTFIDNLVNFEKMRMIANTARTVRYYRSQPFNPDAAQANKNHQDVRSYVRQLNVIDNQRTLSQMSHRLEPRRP
N-terminal Xaa-Pro-Lys N-methyltransferase 1 (Homo sapiens), sequence (Q9BV86 whole entry, looked up): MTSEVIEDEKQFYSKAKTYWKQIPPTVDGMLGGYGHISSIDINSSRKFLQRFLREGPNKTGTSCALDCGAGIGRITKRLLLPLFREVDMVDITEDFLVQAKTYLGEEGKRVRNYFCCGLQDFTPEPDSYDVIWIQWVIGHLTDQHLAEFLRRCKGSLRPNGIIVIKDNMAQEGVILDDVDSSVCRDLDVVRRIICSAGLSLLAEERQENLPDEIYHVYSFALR
Rap guanine nucleotide exchange factor 3 (Homo sapiens), sequence (O95398 whole entry, looked up): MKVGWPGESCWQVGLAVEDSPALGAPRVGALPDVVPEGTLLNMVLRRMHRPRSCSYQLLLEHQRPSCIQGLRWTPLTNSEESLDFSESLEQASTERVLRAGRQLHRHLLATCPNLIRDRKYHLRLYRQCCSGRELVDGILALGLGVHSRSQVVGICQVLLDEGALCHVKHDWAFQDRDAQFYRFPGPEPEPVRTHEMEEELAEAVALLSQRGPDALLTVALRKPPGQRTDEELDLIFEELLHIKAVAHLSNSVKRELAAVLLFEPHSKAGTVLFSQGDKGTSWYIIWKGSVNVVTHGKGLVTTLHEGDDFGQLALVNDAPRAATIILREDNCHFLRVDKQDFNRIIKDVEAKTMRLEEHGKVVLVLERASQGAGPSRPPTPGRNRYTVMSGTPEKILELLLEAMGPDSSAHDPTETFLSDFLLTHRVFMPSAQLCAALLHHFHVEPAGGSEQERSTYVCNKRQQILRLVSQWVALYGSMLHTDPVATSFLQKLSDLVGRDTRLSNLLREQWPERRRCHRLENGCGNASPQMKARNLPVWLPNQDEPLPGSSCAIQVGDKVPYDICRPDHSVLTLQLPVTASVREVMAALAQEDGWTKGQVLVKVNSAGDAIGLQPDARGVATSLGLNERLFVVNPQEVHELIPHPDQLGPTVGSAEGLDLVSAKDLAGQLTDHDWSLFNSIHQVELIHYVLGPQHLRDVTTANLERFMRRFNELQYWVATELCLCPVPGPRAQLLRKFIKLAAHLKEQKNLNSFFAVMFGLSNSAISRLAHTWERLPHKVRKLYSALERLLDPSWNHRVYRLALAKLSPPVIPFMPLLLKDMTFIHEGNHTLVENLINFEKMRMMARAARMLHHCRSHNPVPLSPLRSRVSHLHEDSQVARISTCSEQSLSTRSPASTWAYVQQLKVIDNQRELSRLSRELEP
Cytochrome P450 3A4 (Homo sapiens), sequence (P08684 whole entry, looked up): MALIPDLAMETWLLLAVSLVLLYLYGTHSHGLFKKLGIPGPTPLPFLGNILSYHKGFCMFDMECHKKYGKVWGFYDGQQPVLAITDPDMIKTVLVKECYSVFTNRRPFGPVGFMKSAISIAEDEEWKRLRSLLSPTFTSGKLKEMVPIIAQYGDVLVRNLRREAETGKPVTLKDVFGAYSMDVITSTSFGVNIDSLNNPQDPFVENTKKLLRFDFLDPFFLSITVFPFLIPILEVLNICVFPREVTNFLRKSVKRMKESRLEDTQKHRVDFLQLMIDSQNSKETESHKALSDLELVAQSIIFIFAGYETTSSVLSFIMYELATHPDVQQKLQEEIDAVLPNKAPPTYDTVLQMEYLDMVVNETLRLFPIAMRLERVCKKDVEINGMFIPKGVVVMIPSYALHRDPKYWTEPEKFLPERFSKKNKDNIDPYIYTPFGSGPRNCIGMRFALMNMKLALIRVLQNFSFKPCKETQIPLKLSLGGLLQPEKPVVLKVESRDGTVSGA

## C[C@]12Cc3cn[nH]c3C[C@@H]1CC[C@@H]1[C@H]2CC[C@@]2(C)[C@H]1CC[C@]2(C)O
[1]
  Potency: inactive

## COc1ccc2c(c1)[C@]13CCCCC1C(C2)N(C)CC3 (stereo not given in full)
[1]
  Potency: 0.473 µM (active)

## Cc1c(N)nc([C@H](CC(N)=O)NC[C@@H](N)C(N)=O)nc1C(=O)N[C@H](C(=O)N[C@@H](C)[C@H](O)[C@@H](C)C(=O)N[C@@H](C(=O)NCCc1nc(-c2nc(C(=O)NCCC[S+](C)C)cs2)cs1)[C@@H](C)O)C(O[C@H]1O[C@H](CO)[C@H](O)[C@@H](O)[C@@H]1O[C@H]1O[C@H](CO)[C@@H](O)[C@H](OC(N)=O)[C@H]1O)c1cnc[nH]1 (stereo not given in full)
[1]
  Potency: inactive

## Nc1ccc(Cl)cc1N
[2]
  max response: 1.89% (inactive)
[3]
  Potency: 25.9 µM (active)
[4]
  Potency: 7.96 µM (active)
[5]
  Potency: 23.3 µM (active)

## NC1CCc2cc(O)c(O)cc2C1 (stereo not given)
[6]
  Potency: inactive
[2]
  max response: 25.8% (inactive)
Papain (Carica papaya)
  Potency: inactive

## Clc1ccc(C(c2ccc(Cl)cc2)n2cc[n+](CC(OCc3ccc(Cl)cc3Cl)c3ccc(Cl)cc3Cl)c2)cc1 (stereo not given)
[6]
  Potency: inactive
[2]
  max response: -14.7% (inactive)
[7]
  Potency: 31.6 µM (active)

## Nc1ccc(N=Nc2ccccc2)cc1
[6]
  Potency: 44.7 µM (active)
[2]
  max response: 1.98% (inactive)
[3]
  Potency: 41.1 µM (active)
[5]
  Potency: 9.2 µM (active)
[8]
  Potency: 6.11 µM (active)
[9]
  Potency: 6.86 µM (active)

## C=C[C@@H]1CN2CCC1C[C@H]2[C@H](O)c1ccnc2ccccc12 (stereo not given in full)
[1]
  Potency: inactive

## C[C@H]1CCCC=CC2C[C@H](O)C[C@@H]2[C@H](O)C=CC(=O)O1 (stereo not given in full)
[6]
  Potency: inactive
[2]
  Potency: 0.0708 µM (active)

## C=C1C[C@H]2[C@H]3CCC(=O)[C@@]3(C)CC[C@@H]2[C@@]2(C)C=CC(=O)C=C12
[1]
  Potency: inactive

## C=C[C@@H]1CN2CCC1C[C@@H]2[C@@H](O)c1ccnc2ccccc12 (stereo not given in full)
[1]
  Potency: inactive

## CCCCc1ccc(C(=O)O)nc1
Papain (Carica papaya)
  Potency: inactive

## CC(=O)[O][Hg][c]1ccccc1
[10]
  Potency: 1.07 µM (active)

## CCCN(CCC)c1c([N+](=O)[O-])cc(S(N)(=O)=O)cc1[N+](=O)[O-]
[11]
  outcome: inactive
[12]
  outcome: inactive
[13]
  Potency: 89.7 µM (active)

## CC(=O)Nc1ccc(OC[C@](C)(O)C(=O)Nc2ccc([N+](=O)[O-])c(C(F)(F)F)c2)cc1
[1]
  Potency: inactive
[5]
  Potency: 9.52 µM (active)
[7]
  Potency: inactive
[9]
  Potency: inactive

## CCC(=O)O[C@@H]1C=C2CCC3C(CCC4(C)C3CC[C@@H]4OC(=O)CC)C2CC1 (stereo not given in full)
[1]
  Potency: inactive
[5]
  Potency: 19.5 µM (active)
[7]
  Potency: inactive
[14]
  activity change, negative = inhibition: 4.26%
[8]
  Potency: inactive

## CO/C=C(/C(=O)OC)c1ccccc1Oc1cc(Oc2ccccc2C#N)ncn1
[1]
  Potency: inactive
[3]
  Potency: 39.9 µM (active)
[5]
  Potency: 3.66 µM (active)
[8]
  Potency: 24.3 µM (active)
[9]
  Potency: 24.3 µM (active)

## COc1ccc(N(C(=O)Oc2c(C)cccc2C)c2ccnc(Nc3ccc(N4CCN(C)CC4)cc3)n2)c(OC)c1
[1]
  Potency: inactive
[3]
  Potency: 1.9 µM (active)
[5]
  Potency: 21.3 µM (active)
[7]
  Potency: inactive
[14]
  Potency: inactive
[8]
  Potency: 4.68 µM (active)
[9]
  Potency: 5.25 µM (active)

## CCO/N=C(\CC)C1=C(O)CC(c2c(C)cc(C)cc2C)CC1=O (stereo not given)
[1]
  Potency: inactive
[5]
  Potency: 4.48 µM (active)

## S=C(SSC(=S)N1CCCCC1)N1CCCCC1
[1]
  Potency: inactive
[3]
  Potency: inactive
[14]
  Potency: 1.12 µM (active)

## O=C(O)C(Cl)Cl
[1]
  Potency: inactive
[3]
  Potency: inactive
[5]
  Potency: inactive
[8]
  Potency: inactive
[9]
  Potency: inactive
